Read-out in test [1]: Macrophage colony-stimulating factor (MCSF), CSF1 (gene 1435)
Nature of the test: BSK_hDFCGF_MCSF: BioMAP Diversity Plus: hDFCGF Assay for Macrophage colony-stimulating factor (MCSF) Biomarker Activity (AID 2283060). The note with it: primary human foreskin fibroblasts; actives raise or lower the signal. An outline of the steps:
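Human foreskin primary fibroblasts were treated with test chemical for 24 h, and M-CSF was then measured by ELISA. Data were fitted bidirectionally against DMSO as the negative control and activity baseline.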

A short description of test [2]: BSK_hDFCGF_SRB: Viability Assessment in the BioMAP Diversity Plus: hDFCGF Assay (AID 2283061).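 Further: cells exposed to compound for 24 h before the read.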 The note with it: primary human foreskin fibroblasts. An outline of the steps: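 Human foreskin primary fibroblasts were treated with compound and assessed 24 h after dosing. Total protein was measured by sulforhodamine B staining (0.1% SRB after 10% TCA fixation, 560 nm read) as a cytotoxicity marker, with bidirectional fitting against DMSO baseline.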

Read-out in test [3]: TIMP metallopeptidase inhibitor 1 (TIMP1), TIMP1 (gene 7076)
Put plainly: BSK_hDFCGF_TIMP1: BioMAP Diversity Plus: hDFCGF Assay for TIMP metallopeptidase inhibitor 1 (TIMP1) Biomarker Activity (AID 2283062). The note with it: primary human foreskin fibroblasts; actives raise or lower the signal. A digest of the protocol:
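Primary human foreskin fibroblasts in the hDFCGF system were dosed with compound for 24 h, then TIMP-1 was measured by ELISA. Activity was fitted bidirectionally relative to DMSO control; parallel SRB staining assessed cytotoxicity.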

Read-out in test [4]: Monokine induced gamma interferon (MIG), CXCL9 (gene 4283)
Nature of the test: BSK_hDFCGF_MIG: BioMAP Diversity Plus: hDFCGF Assay for Monokine induced gamma interferon (MIG) Biomarker Activity (AID 2283063). The note with it: primary human foreskin fibroblasts; actives raise or lower the signal. An outline of the steps: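 ELISA read-out of MIG from primary human dermal fibroblasts 24 h post-dosing. Gain or loss of signal fitted bidirectionally, DMSO as baseline.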

Read-out in test [5]: Matrix Metallopeptidase 1 (MMP1), MMP1 (gene 4312)
Put plainly: BSK_hDFCGF_MMP1: BioMAP Diversity Plus: hDFCGF Assay for Matrix Metallopeptidase 1 (MMP1) Biomarker Activity (AID 2283064). The note with it: primary human foreskin fibroblasts; actives raise or lower the signal. A digest of the protocol:
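MMP1 levels quantified by ELISA 24 h after dosing human dermal fibroblast cultures, with parallel SRB total-protein staining for overt cytotoxicity. Data fitted in both directions against DMSO baseline.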

Read-out in test [6]: Vascular cell adhesion molecule 1 (VCAM1), VCAM1 (gene 7412)
Put plainly: BSK_hDFCGF_VCAM1: BioMAP Diversity Plus: hDFCGF Assay for Vascular cell adhesion molecule 1 (VCAM1) Biomarker Activity (AID 2283065).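 On AC50: VCAM-1 protein level quantified by ELISA after 24 h chemical exposure.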 The note with it: primary human foreskin fibroblasts; actives raise or lower the signal. A digest of the protocol:
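Primary human foreskin fibroblasts (hDFCGF system) were dosed with chemical and VCAM-1 was measured by ELISA 24 h later. Bidirectional curve fitting used DMSO as negative control and activity baseline.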

Read-out in test [7]: Plasminogen activator inhibitor-1 (PAI1), SERPINE1 (gene 5054)
Nature of the test: BSK_hDFCGF_PAI1: BioMAP Diversity Plus: hDFCGF Assay for Plasminogen activator inhibitor-1 (PAI1) Biomarker Activity (AID 2283066). The note with it: primary human foreskin fibroblasts; actives raise or lower the signal. An outline of the steps: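 ELISA readout of PAI-1 from primary human skin fibroblast cultures, 24 h after compound addition. Gain or loss of signal was fitted bidirectionally against DMSO baseline.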

Read-out in test [8]: Intercellular Adhesion Molecule 1 (ICAM1), ICAM1 (gene 3383)
Put plainly: BSK_KF3CT_ICAM1: BioMAP Diversity Plus: KF3CT Assay for Intercellular Adhesion Molecule 1 (ICAM1) Biomarker Activity (AID 2283067). The note with it: primary human keratinocytes with fibroblasts; actives raise or lower the signal. A digest of the protocol:
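Human keratinocyte plus foreskin fibroblast primary co-culture was exposed to chemical for 24 h. ICAM-1 was then quantified by ELISA, and the data were fit bidirectionally against DMSO as the negative control and baseline.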

Read-out in test [9]: Interferon-gamma inducible Protein 10 (IP10), CXCL10 (gene 3627)
Put plainly: BSK_KF3CT_IP10: BioMAP Diversity Plus: KF3CT Assay for Interferon-gamma inducible Protein 10 (IP10) Biomarker Activity (AID 2283068). The note with it: primary human keratinocytes with fibroblasts; actives raise or lower the signal. An outline of the steps:
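KF3CT co-culture (keratinocytes + foreskin fibroblasts), 24 h compound, IP-10 by ELISA; bidirectional fit vs DMSO baseline.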

A short description of test [10]: BSK_KF3CT_SRB: Viability Assessment in the BioMAP Diversity Plus: KF3CT Assay (AID 2283069). The note with it: primary human keratinocytes with fibroblasts. A digest of the protocol: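 Cytotoxicity was gauged by SRB staining (0.1% SRB, 10% TCA fixation, 560 nm) of parallel cultures at 24 h. The cells were primary human skin keratinocytes co-cultured with fibroblasts, and activity was fitted in both directions against DMSO.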

Read-out in test [11]: Interleukin-1 alpha (IL1a), IL1A (gene 3552)
Put plainly: BSK_KF3CT_IL1a: BioMAP Diversity Plus: KF3CT Assay for Interleukin-1 alpha (IL1a) Biomarker Activity (AID 2283070). The note with it: primary human keratinocytes with fibroblasts; actives raise or lower the signal. An outline of the steps:
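IL-1a was detected by ELISA 24 h after chemical treatment of a co-culture of human skin keratinocytes and foreskin fibroblasts. Gain or loss of signal was fitted against the DMSO baseline.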

Read-out in test [12]: TIMP metallopeptidase inhibitor 2 (TIMP2), TIMP2 (gene 7077)
Put plainly: BSK_KF3CT_TIMP2: BioMAP Diversity Plus: KF3CT Assay for TIMP metallopeptidase inhibitor 2 (TIMP2) Biomarker Activity (AID 2283071). The note with it: primary human keratinocytes with fibroblasts; actives raise or lower the signal. A digest of the protocol: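 ELISA readout of TIMP-2 in keratinocyte plus foreskin fibroblast co-cultures (human skin primary cells), 24 h post-dose. Gain or loss of signal fitted relative to DMSO.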

Read-out in test [13]: Transforming growth factor beta 1 (TGFb1), TGFB1 (gene 7040)
Nature of the test: BSK_KF3CT_TGFb1: BioMAP Diversity Plus: KF3CT Assay for Transforming growth factor beta 1 (TGFb1) Biomarker Activity (AID 2283072). The note with it: primary human keratinocytes with fibroblasts; actives raise or lower the signal. A digest of the protocol: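 Read-out: ELISA for TGF-b1 in keratinocyte/foreskin fibroblast human skin co-culture, 24 h after dosing; bidirectional curve fit vs DMSO baseline; gain or loss of signal scored.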

Read-out in test [14]: C-C motif chemokine 2 (Homo sapiens) (UniProt P13500)
Put plainly: BSK_KF3CT_MCP1: BioMAP Diversity Plus: KF3CT Assay for Monocyte Chemoattractant Protein 1 (MCP1/CCL2) Biomarker Activity (AID 2283073). The note with it: primary human keratinocytes with fibroblasts; actives raise or lower the signal. A digest of the protocol:
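Human keratinocyte plus foreskin fibroblast primary co-culture exposed to chemical for 24 h. MCP-1 levels measured by ELISA. Bidirectional curve fitting relative to DMSO negative control as baseline.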

Read-out in test [15]: urokinase plasminogen activator (uPA), PLAU (gene 5328)
Nature of the test: BSK_KF3CT_uPA: BioMAP Diversity Plus: KF3CT Assay for urokinase plasminogen activator (uPA) Biomarker Activity (AID 2283075). The note with it: primary human keratinocytes with fibroblasts; actives raise or lower the signal. A digest of the protocol: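 ELISA read-out of uPA 24 h after dosing human skin keratinocytes co-cultured with foreskin fibroblasts. Signal change fitted both ways relative to DMSO; sulforhodamine B on parallel cultures marks overt cytotoxicity.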

Read-out in test [16]: CD40, CD40 (gene 958)
Put plainly: BSK_LPS_CD40: BioMAP Diversity Plus: LPS Assay for CD40 Biomarker Activity (AID 2283076). The note with it: primary human HUVEC with PBMC; actives raise or lower the signal. A digest of the protocol:
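Primary human umbilical vein endothelial cells co-cultured with peripheral blood mononuclear cells, LPS-stimulated, were dosed with chemical and read 24 h later. CD40 levels were measured by ELISA and fitted bidirectionally against DMSO as negative control and baseline.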

Read-out in test [17]: E-selectin (Homo sapiens) (UniProt P16581)
Put plainly: BSK_LPS_Eselectin: BioMAP Diversity Plus: LPS Assay for Eselectin Biomarker Activity (AID 2283077). The note with it: primary human HUVEC with PBMC; actives raise or lower the signal. An outline of the steps: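 Human umbilical vein endothelial cells co-cultured with peripheral blood mononuclear cells under LPS stimulation; E-selectin measured by ELISA 24 h after chemical dosing. Activity fitted bidirectionally against DMSO as negative control and baseline.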

Read-out in test [18]: Interleukin-8 (IL8), CXCL8 (gene 3576)
Put plainly: BSK_LPS_IL8: BioMAP Diversity Plus: LPS Assay for Interleukin-8 (IL8) Biomarker Activity (AID 2283078). The note with it: primary human HUVEC with PBMC; actives raise or lower the signal. An outline of the steps: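 Human umbilical vein endothelial cells co-cultured with PBMC were stimulated with LPS; IL-8 levels were measured by ELISA 24 h after chemical dosing. Activity was fitted bidirectionally against DMSO as negative control and baseline.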

Test [19] in a line: BSK_LPS_SRB: Viability Assessment in the BioMAP Diversity Plus: LPS Assay (AID 2283079).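 Further: total protein by sulforhodamine B absorbance as a cytotoxicity measure; measured one day after compound addition; fitted in both directions against DMSO so loss or gain of signal counts.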 The note with it: primary human HUVEC with PBMC. A digest of the protocol:
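Human umbilical vein endothelial cells co-cultured with PBMC (LPS system) were dosed for 24 h. Total protein was stained with 0.1% sulforhodamine B after 10% TCA fixation, read at 560 nm, and fitted bidirectionally against DMSO baseline.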

Active and inactive are the calls of the source. How the source made its calls: active means hit-call score of the fitted dose curve at least 0.9, where 1 is the maximum; inactive means score below 0.9.

E-selectin (Homo sapiens), sequence (P16581 whole entry, looked up): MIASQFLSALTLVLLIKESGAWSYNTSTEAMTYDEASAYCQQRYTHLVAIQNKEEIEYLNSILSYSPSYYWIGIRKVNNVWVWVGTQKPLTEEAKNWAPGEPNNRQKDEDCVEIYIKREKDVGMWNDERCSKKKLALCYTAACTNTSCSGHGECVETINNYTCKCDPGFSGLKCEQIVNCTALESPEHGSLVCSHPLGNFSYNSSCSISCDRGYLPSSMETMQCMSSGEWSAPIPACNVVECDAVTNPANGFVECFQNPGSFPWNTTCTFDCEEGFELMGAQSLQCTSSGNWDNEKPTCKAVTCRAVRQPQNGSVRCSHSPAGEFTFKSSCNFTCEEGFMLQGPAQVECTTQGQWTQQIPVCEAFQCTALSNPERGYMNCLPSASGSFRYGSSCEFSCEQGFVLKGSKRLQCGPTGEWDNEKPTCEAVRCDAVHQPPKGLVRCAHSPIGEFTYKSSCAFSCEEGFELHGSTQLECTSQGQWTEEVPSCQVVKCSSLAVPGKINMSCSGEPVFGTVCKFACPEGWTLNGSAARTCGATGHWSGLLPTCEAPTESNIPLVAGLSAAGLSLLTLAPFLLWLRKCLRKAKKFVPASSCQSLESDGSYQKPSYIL

Take `CS(=O)(=O)c1ccc([C@@H](CC2CCCC2)C(=O)Nc2cnccn2)cc1Cl`: the outcome in [1], in test [2], in [3], in test [4], in [5] and in test [6] was inactive. For the same compound, the result in test [8], in test [9], in [10], in [11], in [12] and in test [13] was inactive. Besides, the result in test [14], in test [15], in [16], in test [17], in [18] and in test [19] was inactive. The AC50 in test [7] is 20 µM (active).

For the compound `O=C(NO)c1ccccc1`, the result in [1], in test [2], in test [3], in test [4], in [5] and in [6] was inactive. Moreover, the outcome in test [7], in [8], in [9], in [10], in [11] and in test [12] was inactive. Besides, the outcome in test [13], in [14], in test [15], in test [16], in test [17] and in [18] was inactive. Further, in test [19], the result was inactive.

Regarding `CCCCc1oc2ccccc2c1C(=O)c1cc(I)c(OCCN(CC)CC)c(I)c1`, the AC50 was 6.99 µM (active) in [1]; 4.64 µM (active) in test [2]; 9.35 µM (active) in test [3]; 10.2 µM (active) in [4]; 9.45 µM (active) in [5]; 8.94 µM (active) in test [6]. The AC50 is 4.81 µM (active) in test [7]; 22.8 µM (active) in [8]; 8.36 µM (active) in test [9]; 9.02 µM (active) in [10]; 9.69 µM (active) in test [11]; 8.7 µM (active) in test [12]. The AC50 in test [13] was 5.6 µM (active); in test [14] it was 11.9 µM (active); in test [15], 9.85 µM (active); in [16] it was 13.9 µM (active); in [17] it was 24.2 µM (active); in test [18], 25.9 µM (active). In test [19], the AC50 was 19.4 µM (active).

In general, AC50 refers to the concentration giving half of the maximal activity seen.

These data come from PubChem BioAssay (EPA / NIEHS).
